Bioassay records from PubChem BioAssay.
tim23-1 inh = inhibits growth of tim23-1 mutant yeast. S. cerevisiae tim23-1 growth, BacTiter-Glo luminescence, 24 h. inhibition, % at 20 µM. 330,000 compounds, 1.3% hits;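 active = growth inhibition of the mutant yeast at or above 50%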;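 note: temperature-sensitive mutant grown at 25 °C; plate controls were DMSO-treated mutant yeast for no effect and medium wells lacking yeast for full effect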
Mdm2 MdmX PPI = disrupts the human Mdm2-MdmX interaction. O15151+Q00987. SaOS-2 split-luciferase Mdm2/MdmX complementation, luminescence. inhibition, % at 8 µM. 330,000 compounds, 3% hits;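 active = inhibition of at least 50% at 8 µM in the primary screen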
Target sequence (O15151 whole entry, looked up): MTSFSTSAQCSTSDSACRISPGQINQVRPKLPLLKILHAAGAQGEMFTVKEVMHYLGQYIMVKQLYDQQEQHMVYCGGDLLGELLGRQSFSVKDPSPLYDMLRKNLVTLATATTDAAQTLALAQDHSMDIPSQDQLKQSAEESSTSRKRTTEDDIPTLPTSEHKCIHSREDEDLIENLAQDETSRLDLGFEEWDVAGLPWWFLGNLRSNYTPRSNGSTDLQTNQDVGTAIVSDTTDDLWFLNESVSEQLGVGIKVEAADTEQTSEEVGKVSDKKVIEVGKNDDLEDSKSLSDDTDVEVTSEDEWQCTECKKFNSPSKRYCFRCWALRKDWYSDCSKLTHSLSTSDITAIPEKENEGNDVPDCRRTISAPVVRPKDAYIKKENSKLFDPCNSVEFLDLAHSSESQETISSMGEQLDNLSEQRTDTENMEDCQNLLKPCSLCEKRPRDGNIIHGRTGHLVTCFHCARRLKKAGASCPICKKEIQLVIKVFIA
Target sequence (Q00987 whole entry, looked up): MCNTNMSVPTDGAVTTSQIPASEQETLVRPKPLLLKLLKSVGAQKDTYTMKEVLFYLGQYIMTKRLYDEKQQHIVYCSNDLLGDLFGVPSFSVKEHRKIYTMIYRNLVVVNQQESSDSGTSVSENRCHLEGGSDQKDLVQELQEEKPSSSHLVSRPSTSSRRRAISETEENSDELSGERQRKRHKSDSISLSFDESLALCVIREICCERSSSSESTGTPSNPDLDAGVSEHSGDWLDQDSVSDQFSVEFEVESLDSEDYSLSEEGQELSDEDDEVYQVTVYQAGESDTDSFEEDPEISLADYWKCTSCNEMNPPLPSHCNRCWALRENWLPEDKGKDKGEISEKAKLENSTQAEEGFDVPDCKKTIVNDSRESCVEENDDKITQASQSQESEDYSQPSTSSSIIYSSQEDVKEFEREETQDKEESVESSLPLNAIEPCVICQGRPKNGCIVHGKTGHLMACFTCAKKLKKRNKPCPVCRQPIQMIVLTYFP
tim10-1 inh = tim10-1 yeast growth inhibition; S. cerevisiae tim10-1 ts strain growth, BacTiter-Glo, 24 h; inhibition, % at 20 µM; 330,000 compounds, 2.2% hits; AID 463190;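 active = inhibition of at least 40%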;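 note: mutant grown at 25 °C; 0% = DMSO wells with yeast and 100% = wells holding no yeast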
MPTP inh = permeability transition pore inhibition; isolated mouse mitochondria, Ca2+ swelling absorbance, 30 min; inhibition, % at 10 µM; 360,000 compounds, 1.4% hits; AID 602449;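 active = inhibition of 50% or more, scaled per plate between neutral and stimulator controls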;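 note: 0% = DMSO wells given calcium and 100% = 1 mM EGTA wells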
TIM10 inh = TIM10 yeast growth inhibition; 330,000 compounds, 1.4% hits; S. cerevisiae TIM10 strain growth, BacTiter-Glo luminescence, 24 h; AID 463195; inhibition, % at 10 µM;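 active = inhibition of 40% or more at the single tested concentration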;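 note: wild-type TIM10 isogenic control strain grown at permissive 25 °C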
Rh123 counter = mitochondrial membrane potential, counter-screen | shares compounds with MPTP inh | isolated mitochondria, Rhodamine 123 fluorescence | inhibition, % at 10 µM | 5,000 compounds, 78% hits | AID 624504; in the data active = inhibition above about 22%;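 note: 0% = DMSO vehicle and 100% = positive control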
MPTP abs DR = dose response confirmation of mitochondrial permeability transition pore inhibitors; shares compounds with MPTP inh; isolated mitochondria swelling, absorbance; IC50, µM; 780 compounds, 58% hits; AID 651561; in the data active = IC50 below about 20 µM
MPTP cs DR = counter-screen for mitochondrial permeability transition pore inhibitors, dose response; shares compounds with MPTP inh; isolated mitochondria counterscreen, fluorescence read-out; IC50, µM; 780 compounds, 49% hits; in the data active = IC50 below about 80 µM
* marks the source's active call; other numbers are inactive results; i = inactive; . = not tested or not shown. A selection: hits, their analogues and other compounds. The true share with any hit is near 6.3%.

SMILES	tim23-1 inh	Mdm2 MdmX PPI	tim10-1 inh	MPTP inh	TIM10 inh	Rh123 counter	others
COc1cc(CNCCO)ccc1OCC(=O)Nc1ccc(Br)cc1	3	-1	8	59*	-1	-10	MPTP abs DR=i;MPTP cs DR=>80
CCC1CCCCN1C(=O)c1cccc(S(=O)(=O)Nc2cc(C(F)(F)F)ccc2Cl)c1 (configuration not stated)	36	-5	39	74*	17	81*
CC(OCCN1CCCC1)(c1ccc(F)cc1)c1ccc(F)cc1	9	-20	8	76*	1	-2	MPTP abs DR=i;MPTP cs DR=>80
COc1ccccc1N/C=C/c1onc(C)c1[N+](=O)[O-]	12	30	22	6	23	.
CCOC(=O)[C@]12CCC=C1N(Cc1ccc(Cl)cc1Cl)C(=O)[C@H](CC(=O)NCC13CC4CC(CC(C4)C1)C3)C2	.	.	.	-1	.	.
Cc1ccc2nc(NNC(=O)c3ccc4c(c3)OCCO4)sc2c1	19	9	-19	-1	-19	.
O=C1NC[C@H](CCCCN2C[C@H](Cc3ccc(O)cc3)N(CCc3ccc(O)cc3)C(=O)C2=O)N(CC2CCCCC2)C1=O	.	.	.	0	.	.
Cc1cc(C)c(S(=O)(=O)/N=C2\C=C(NS(=O)(=O)c3ccccc3)C(=O)c3ccccc32)c(C)c1	29	36	28	87*	18	35*
CCCCCCN1C[C@@H](O)[C@H](n2cc(-c3ccc(F)cc3)nn2)C[C@@H]1c1ccccc1	.	.	.	0	.	.
O=C(NNC(=S)NC(=O)c1sc2ccccc2c1Cl)c1ccc(Cl)cc1	20	31	-6	108*	-32	20
Cc1ccc(NC(=O)C(=O)NCc2ccc(/C=C(/C#N)C(=O)NCc3cccnc3)o2)cc1C	8	28	11	60*	5	76*
CCOC(=O)CC1(C)Oc2ccccc2N1S(=O)(=O)c1ccc(C)cc1 (configuration not stated)	.	.	.	1	.	.
CC1CCC(NC(=O)COc2ccc(C(=O)c3ccccc3)cc2)CC1 (configuration not stated)	15	11	27	70*	15	65*
COCC1CCN(C(=O)c2cc(COc3ccc4ncccc4c3)on2)CC1	16	4	10	74*	0	81*
CCCC(=O)N1CCCC1(C)C(=O)Nc1ccc(-n2cncn2)cc1 (configuration not stated)	.	.	.	1	.	.
O=S(=O)(c1cc(C(F)(F)F)ccc1Cl)N1CCN(c2ncnc3ccccc23)CC1	37	36	29	93*	22	105*
COc1ccc(NC(=O)c2cc(-c3cc(Cl)ccc3OC)n[nH]2)c(OC)c1	.	.	.	2	.	.
Cc1ccc(S(=O)(=O)N2CCC(=O)N([C@H](COCc3ccc(Cl)cc3)C(C)C)CC2)cc1	.	.	.	0	.	.
O=C1/C(=C\c2cccc([N+](=O)[O-])c2O)SC(=S)N1Cc1ccccc1	.	.	.	26	.	.
O=C(NCc1ccc(C(F)(F)F)cc1)c1ccc(-c2cccnc2)c2ccoc12	.	.	.	0	.	.
CC1CCN(S(=O)(=O)c2ccc(NC(=O)Cn3nnc(-c4ccccc4)n3)cc2)CC1	19	7	27	54*	29	56*
Cc1cccc(Oc2cc(NC(=O)Cn3cnc([N+](=O)[O-])n3)cc([N+](=O)[O-])c2)c1	.	.	.	77*	.	66*
CCC(C)(C)c1ccc(OCC(=O)Nc2ccncc2)cc1	33	9	15	105*	24	81*
Cc1ccc(-n2ncc3c(=O)n(-c4cccc(C)c4)c(=O)[nH]c32)cc1	.	.	.	0	.	.
COc1ccc(C(=O)/C(C#N)=N/Nc2ccccc2[N+](=O)[O-])cc1	24	47	29	95*	11	88*
SMILES	tim23-1 inh	Mdm2 MdmX PPI	tim10-1 inh	MPTP inh	TIM10 inh	Rh123 counter	others
Cc1ccc(NC(=O)c2nc[nH]c2C(=O)Nc2ccc(C)cc2)cc1	0	29	3	1	-3	.
N#C/C(=C\c1cccc2ccccc12)c1nn(-c2ccccc2)c(N)c1C#N	16	33	11	.	20	.
Cc1ccc2nc(-c3ccc(C#N)cc3)c(Cc3ccccc3C(F)(F)F)n2c1	.	.	.	1	.	.
COc1ccc(-c2nn(C)c(=O)c3ccccc23)cc1CNS(C)(=O)=O	3	42	-10	14	4	.
O=C(Nc1ccc(F)cc1)C(c1cccc(F)c1)N1CCN(C(=O)c2ccco2)CC1 (configuration not stated)	.	.	.	-1	.	.
Cc1ccc(S(=O)(=O)NC(=O)C2(C)CCN2C(=O)c2ccccc2)cc1 (configuration not stated)	.	.	.	0	.	.
CCOC(=O)[C@]12CCC=C1N(Cc1ccc(Cl)cc1Cl)C(=O)[C@H](CC(=O)NCc1ccc(OC)c(OC)c1)C2	.	.	.	-1	.	.
CCOC(=O)/C=C/c1cccc(C)c1O	.	.	.	0	.	.
COCC(C)N=C1NN=C(c2cc(C)n(Cc3ccccc3Cl)c2C)CS1 (configuration not stated)	2	49	6	79*	18	83*
COc1ccc(Br)cc1/C=N/NC(=O)c1cc(OC)c(OC)c(OC)c1	2	-9	7	-1	11	.
COc1ccc(CC2(CO)CCN(CC3=Cc4cc(Cl)ccc4OC3)CC2)cc1	-86	38	-21	97*	-43	107*
Cc1sc2ncnc(N3CCN(S(=O)(=O)c4ccc(F)cc4)CC3)c2c1C	28	17	9	56*	9	66*
Cc1nc2c(OCc3ccc(Cl)cc3Cl)cccn2c1N(C)Cc1cccs1	.	.	.	72*	.	87*
Cc1cccc2[nH]c3c(N4CC=C(c5ccc(F)cc5)CC4)ncnc3c12	43	25	5	66*	30	62*
S=C(Nc1ccc(Cl)cc1Cl)NC1CCCCC1	8	-85	3	86*	20	109*
Cc1c(Cl)cccc1NC(=S)NCCc1ccc(C(F)(F)F)cc1	-3	5	29	98*	16	96*
COC(=O)[C@]12CCCCC=C1N(Cc1ccccc1)C(=O)[C@H](CC(=O)NCC1CCCCC1)C2	.	.	.	0	.	.
CC1=C(C(=O)N(C(C)C)C(C)C)CC(CC(=O)NC2CCCCC2)C(=O)N1Cc1ccc(F)cc1 (configuration not stated)	.	.	.	1	.	.
N#Cc1c(C(F)(F)F)cc(-c2ccc(Cl)cc2)[nH]c1=O	13	-8	12	93*	21	82*
CCSC1=C(C#N)C2(CCCCC2)C(C#N)=C(N)N1	9	41	3	0	8	.
CN(C)c1ccc(NC(=O)c2cn(-c3ccccc3)nc2-c2cccs2)cc1	0	10	24	1	17	.
Cc1ccc(NC(=S)NNC(=O)c2ccc(N3CCOCC3)c([N+](=O)[O-])c2)cc1Cl	14	11	-5	88*	28	56*
CC(C)c1ccc(NC(=O)[C@H](NC(=O)[C@@H]2Cc3ccccc3CN2)c2ccccc2)cc1	15	21	23	5	1	.
O=C(c1cc(COc2ccc3ncccc3c2)on1)N1CCCCCC1	4	-8	26	98*	23	101*
